The source of these data is PubChem BioAssay (NCI).

The panel holds about 83,000 compounds, 20% with a hit somewhere; the sample as a whole holds those more often.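 Single-dose data. Exposure time 48 hours. Values below 10 considered active.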 Values without a mark were called inactive. Activity calls are given as the source filed them.

Some test systems named below: NCI-H23 lung; NCI-H226 lung; NCI-H322M lung; HOP-62 NSCLC; NCI-H460 lung; NCI-H522 lung; A549/ATCC NSCLC; 786-0 renal; COLO 205 colon; DU-145 prostate; K-562 leukemia; MALME-3M melanoma; MDA-MB-231 breast; RXF 393 renal; SF-268 CNS; SF-295 CNS; SF-539 CNS; UACC-257 melanoma; M14 melanoma.
Holding throughout (test): NCI-60 one-dose screen, 48 h (100 = growth as untreated, 0 = no growth, -100 = all killed)
Holding throughout (conditions): 10 µM unless noted

For `CCCn1cnc2c(c1=N)C(c1ccc(OC)cc1)c1sc3c(C)cccc3c1O2` (stereo not drawn), the growth in the test with NCI-H23 lung was 23.1%; in the test with NCI-H226 lung it was 63.8%; with NCI-H322M lung, 45.3%; with HOP-62 NSCLC, 43.6%; with NCI-H460 lung, 6.21% (active); in the test on NCI-H522 lung, -3.75% (active). For the same compound, the growth with A549/ATCC NSCLC is 29.2%; with 786-0 renal, 31.1%; in the test on COLO 205 colon, 7.69% (active); in the test with DU-145 prostate, 19.1%; in the test with K-562 leukemia, 13%; with MALME-3M melanoma, 57.8%. Also, the growth was 27.4% in the test with MDA-MB-231 breast; -5.55% (active) in the test with RXF 393 renal; 39% in the test with SF-268 CNS; -6.82% (active) with SF-295 CNS; -21.6% (active) in the test on SF-539 CNS; 86.7% with UACC-257 melanoma.
As to `Cc1cccc2c3c(sc12)C(c1ccc(F)cc1)C(C#N)=C(/N=C/c1ccc(Cl)cc1)O3` (stereo not drawn), the growth is 19.1% in the test on NCI-H23 lung; 29.9% with NCI-H226 lung; 47.4% in the test on NCI-H322M lung; 28% with HOP-62 NSCLC; 5.27% (active) in the test with NCI-H460 lung; -53% (active) in the test with NCI-H522 lung. Further, the growth in the test on A549/ATCC NSCLC is 21.7%; with 786-0 renal it was 25.6%; in the test on COLO 205 colon, -49% (active); with DU-145 prostate, 20.8%; in the test on K-562 leukemia, 7.18% (active); in the test on MALME-3M melanoma it was 63.5%. Besides, the growth with MDA-MB-231 breast is 25.6%; with RXF 393 renal, 2.24% (active); in the test on SF-268 CNS, 41.5%; in the test with SF-295 CNS it was 3.61% (active); with SF-539 CNS, -13.1% (active); in the test on UACC-257 melanoma, 56.4%.
With `CC[C@@H](CO)Nc1ccc2ncc(C#Cc3cncc(C(=O)Nc4ccc(CN5CCN(C)CC5)c(C(F)(F)F)c4)c3)n2n1`, the growth is -71.5% (active) in the test with NCI-H23 lung; -39.4% (active) in the test on NCI-H226 lung; -30.1% (active) with NCI-H322M lung; -71.7% (active) in the test on HOP-62 NSCLC; -88.8% (active) in the test with NCI-H460 lung; -76.1% (active) with NCI-H522 lung. Besides, the growth in the test on A549/ATCC NSCLC was -35.3% (active); in the test on 786-0 renal, -96.8% (active); in the test on COLO 205 colon, -87.2% (active); with DU-145 prostate it was -82.4% (active); in the test on K-562 leukemia, 0.898% (active); in the test with MALME-3M melanoma, -82.2% (active). In addition, the growth is -58.3% (active) in the test with MDA-MB-231 breast; -96.2% (active) in the test on RXF 393 renal; -60.4% (active) with SF-268 CNS; -84.7% (active) in the test with SF-295 CNS; -82.1% (active) with SF-539 CNS; -84.8% (active) with UACC-257 melanoma. For the same compound, in the test on M14 melanoma, the growth was -92% (active).
Take `NS(=O)(=O)c1ccc(Nc2nc(SCC(=O)c3ccc(Cl)cc3)nc3c2CCCC3)cc1`: the growth in the test on NCI-H23 lung was 53.9%; in the test with NCI-H226 lung, 56.6%; in the test on NCI-H322M lung, 87%; in the test with HOP-62 NSCLC, 70%; in the test with NCI-H460 lung, 21%; in the test with NCI-H522 lung it was 67.7%. In addition, the growth was 38.9% with A549/ATCC NSCLC; 84.7% in the test with 786-0 renal; 46% in the test on COLO 205 colon; 41.1% with DU-145 prostate; 27.9% with K-562 leukemia; 66.6% in the test on MALME-3M melanoma. Moreover, the growth in the test with MDA-MB-231 breast is 49.6%; in the test with RXF 393 renal, 35.6%; with SF-268 CNS, 62.2%; in the test on SF-295 CNS, 50.3%; in the test with SF-539 CNS, 62.3%; in the test with UACC-257 melanoma it was 62.3%. Further, the growth in the test with M14 melanoma was 59.6%.
As to `CCNC(=O)N1CCc2cc(OC)c(OCCc3ccc(OC)c(N)c3)cc2C1c1cc(C)c(C)cc1C` (stereo not drawn), the growth in the test with NCI-H23 lung is 41.8%; in the test with NCI-H226 lung, 44.7%; with NCI-H322M lung, 53.6%; with HOP-62 NSCLC, 34.2%; in the test on NCI-H460 lung, 4.34% (active); in the test with NCI-H522 lung, 5.26% (active). Moreover, the growth in the test on A549/ATCC NSCLC is 19.6%; in the test with 786-0 renal, 23.3%; with COLO 205 colon it was 55.9%; in the test on DU-145 prostate, 38.7%; in the test on K-562 leukemia it was 20.5%; in the test with MALME-3M melanoma it was 45.5%. Besides, the growth was 53.1% with MDA-MB-231 breast; 22.5% in the test with RXF 393 renal; 40.7% in the test on SF-268 CNS; 18.3% in the test with SF-295 CNS; 26.4% in the test with SF-539 CNS; 50% with UACC-257 melanoma.
Consider `Cc1ccc(S(=O)(=O)NCCNc2nc(Nc3ccc(N4CCN(C)CC4)cc3)nc3ccsc23)cc1`, for which the growth with NCI-H23 lung is 100%; in the test with NCI-H226 lung, 104%; in the test on NCI-H322M lung, 110%; with HOP-62 NSCLC, 112%; with NCI-H460 lung, 96.4%; in the test with NCI-H522 lung, 109%. Also, the growth in the test on A549/ATCC NSCLC is 93.8%; in the test with 786-0 renal, 91.3%; with COLO 205 colon it was 113%; with DU-145 prostate, 102%; in the test on K-562 leukemia it was 0.196% (active); in the test with MALME-3M melanoma, 117%. The growth is 109% with MDA-MB-231 breast; 70% in the test on RXF 393 renal; 74.9% in the test with SF-268 CNS; 98.2% with SF-295 CNS; 94.9% in the test with SF-539 CNS; 107% with UACC-257 melanoma. Also, in the test with M14 melanoma, the growth is 106%.
With `CNC(=O)c1cc(Oc2ccc3nc(NC(=O)c4cccc(OC(F)(F)F)c4)sc3c2)ccn1`, the growth in the test with NCI-H23 lung was 82.8%; in the test on NCI-H226 lung it was 26.5%; in the test on NCI-H322M lung it was 92.6%; in the test on HOP-62 NSCLC it was 78.5%; in the test on NCI-H460 lung, 75.1%; in the test on NCI-H522 lung, 60.3%. Further, the growth is 77.5% in the test on A549/ATCC NSCLC; 50.4% with 786-0 renal; 106% with COLO 205 colon; 75.4% in the test on DU-145 prostate; 61.8% in the test with K-562 leukemia; 76.8% in the test with MALME-3M melanoma. Moreover, the growth in the test on MDA-MB-231 breast was 76.1%; with RXF 393 renal, -1.69% (active); with SF-268 CNS it was 81.8%; in the test on SF-295 CNS, 77.8%; in the test with SF-539 CNS, 63.9%; with UACC-257 melanoma it was 77.6%. Moreover, the growth in the test on M14 melanoma was 93.9%.
As to `O=C1CCCC2=C1C(c1c[nH]c3ccc(Br)cc13)Cc1cc(Br)ccc1N2` (stereo not drawn), the growth in the test on NCI-H23 lung is 45.8%; in the test on NCI-H226 lung, 68.8%; with NCI-H322M lung, 54.2%; in the test with HOP-62 NSCLC, 41.2%; in the test with NCI-H460 lung it was 17.3%; in the test with NCI-H522 lung, 12.8%. Also, the growth with A549/ATCC NSCLC is 43.7%; in the test on 786-0 renal it was 41.2%; in the test with COLO 205 colon, 42.5%; with DU-145 prostate, 57.6%; in the test with K-562 leukemia, 19.8%; in the test on MALME-3M melanoma, 49.3%. The growth was 40% in the test on MDA-MB-231 breast; 50.1% in the test on RXF 393 renal; 51.8% in the test on SF-268 CNS; -9.43% (active) with SF-295 CNS; 28.6% in the test on SF-539 CNS; 80% in the test on UACC-257 melanoma.
